Assay results published in PubChem BioAssay (Tox21).
Records with an inconclusive call do not appear. Where a call stands in place of a potency, no number is given. Active and inactive are the calls of the source. Calls follow the shape of the full dose curve.

Test: qHTS assay to identify small molecule agonists of the AP-1 signaling pathway - cell viability counter screen (AID 1159525); also: nearly all actives have a fitted effect of over 55% in size
Details: ME-180 (cervical carcinoma) AP-1-bla cells viability, ATP luminescence, 5 h; series mostly up to 76.8 µM
From the text: National Center for Advancing Translational Sciences [NCATS]
NIH Chemical Genomics Center [NCGC]
U.S. Environmental Protection Agency [EPA]
National Institutes of Environmental Health Sciences [NIEHS]
National Toxicology Program [NTP]
U.S. Food and Drug Administration [FDA]
Activator protein-1 (AP-1), a transcription factor, plays an important role in tumor genesis by regulating genes involved in cell proliferation, differentiation, apoptosis, and angiogenesis. AP-1 activity is induced by a complex network of signaling pathways that involves extracellular signals, such as growth factors. The AP-1 protein complex formed from c-Fos and c-Jun binding to the AP-1 response element results in transcriptional activation of genes containing such elements within their promoter.
Low molecular weight molecules have been discovered and developed to modulate various components of these signaling pathways, for example, MAP kinase inhibitors. However, many points of pathway modulation remain untested due to the lack of chemical probes making this signaling locus of general interest.
Using a beta-lactamase reporter-gene under control of the AP-1 response element, a cell-based assay [CellSensor(TM) AP-1-bla ME-180 developed by Invitrogen Corp.] was used to measure EGF-induced signaling. The Tox21 10K library compounds were measured for their ability to positively modulate the action of EC50 EGF on reporter gene activity. Compounds were screened in a 15-pt titration series in 1536-well format. The cytotoxicity of the Tox21 compound library against this cell line was tested in parallel by measuring the intra cellular ATP content in the same wells.
Tox21 Assay Protocol Summary:
2500 cells/5uL in Opti-MEM medium containing 0.5% dialyzed FBS, 0.1 mM NEAA, 1 mM sodium pyruvate and 10 mM HEPES was dispensed into 1536-well black wall/clear bottom plates using a Multidrop dispenser and cells were cultured at 37 degrees Celsius overnight. Next day 23 nL of compounds dissolved in DMSO, positive controls or DMSO were delivered to each well using a pin tool. The plates were incubated at 37 degrees Celsius for 5 hours. 1 uL of LiveBLAzerTM B/G FRET substrate (Solution A+B+C+D) was added to each well using a Flying Reagent Dispenser. After incubated at room temperature for 2.5 hours the plates were measured on an EnVision plate reader at Excitation 405nm, Emission1=460nm and Emission 2=530nm. The %Activity was determined from the ratio of 460nm/530nm.
After the plates were read for Beta-Lactamase assay on Envision; 3 ul Cell Titer Glo (Promega) was added to measure the cytotoxicity and the plates were then incubated at RT in dark for 30 min. The luminescence was read on ViewLux (Perkin Elmer, Shelton, CT) using 6 sec exposure. ViewLux data was expressed as relative luminescence units.
For primary data analysis, raw plate reads for each titration point were first normalized relative to […] EGF control (100%) and DMSO only wells (basal, 0%).
For primary data analysis for viability assay, raw plate reads for each titration point were first normalized Tetra n-octyl ammonium bromide control (-100%) and DMSO (control, 100%).
Potency is read from the fitted curve at half-maximal effect.

Question: Which Potency does the source give for `C=C1C[C@@]23CC[C@H]4[C@@](C)(CCC[C@@]4(C)C(=O)O[C@@H]4O[C@H](CO)[C@@H](O)[C@H](O)[C@H]4O)[C@@H]2CC[C@]1(O[C@@H]1O[C@H](CO)[C@@H](O)[C@H](O[C@@H]2O[C@H](CO)[C@@H](O)[C@H](O)[C@H]2O)[C@H]1O[C@@H]1O[C@H](CO)[C@@H](O)[C@H](O)[C@H]1O)C3` here?
Answer: The Potency was “inactive”.

Question: For `O=[N+]([O-])c1ccc(O/N=C/c2cc(Br)c(O)c(Br)c2)c([N+](=O)[O-])c1`, which Potency is on record?
Answer: The Potency was “inactive”.

Question: For `CCOC(=O)C1=C(C)NC(C)=C(C(=O)OC)C1c1cccc(Cl)c1Cl` (stereo not given), which Potency is on record?
Answer: The Potency was “inactive”.

Question: For `CC(CC1c2ccccc2CCc2ccccc21)CN(C)C` (stereo not given), which Potency is on record?
Answer: The Potency was “inactive”.

Question: Which Potency does the source give for `NNC(=O)CP(=O)(c1ccccc1)c1ccccc1` here?
Answer: The Potency was “inactive”.

Question: With `C[C@@]12CCC[C@H]1[C@@H]1CC[C@H]3C[C@@H](O)CC[C@]3(C)[C@H]1CC2` as the compound, how does the Potency read?
Answer: The Potency was “inactive”.

Question: With `CC(C)(c1ccccc1)c1ccccc1` as the compound, how does the Potency read?
Answer: Its Potency is “inactive”.

Question: For `O=C(OC(=O)c1ccccc1)c1ccccc1`, which Potency is on record?
Answer: Its Potency is “inactive”.

Question: With `Brc1cc2ccccc2c2ccccc12` as the compound, how does the Potency read?
Answer: Its Potency is “inactive”.

Question: Which Potency does the source give for `C=C(C)C(=O)OCCCCCCCCCCCCC` here?
Answer: Its Potency is “inactive”.

Question: For `O=C1Cc2cc(Cl)ccc2N1`, which Potency is on record?
Answer: Its Potency is “inactive”.

Question: Which Potency does the source give for `CCC(OCCCOC)OC(C)=O` (stereo not given) here?
Answer: The Potency was “inactive”.

Question: Which Potency does the source give for `FC(F)(F)c1ccccc1Cl` here?
Answer: The Potency was “inactive”.

Question: For `CCCCCC[C@@H](O)C/C=C\CCCCCCCC(=O)O`, which Potency is on record?
Answer: Its Potency is “inactive”.

Question: With `C[C@@H]1CC(=O)NN=C1c1ccc(NN=C(C#N)C#N)cc1` as the compound, how does the Potency read?
Answer: The Potency was “inactive”.

Question: Which Potency does the source give for `CCCCCCCCOc1ccc(C(=O)O)cc1` here?
Answer: The Potency was “inactive”.

Question: With `CC(=O)Nc1cc(S(=O)(=O)O)cc2cc(S(=O)(=O)O)c(N=Nc3ccccc3)c(O)c12` as the compound, how does the Potency read?
Answer: Its Potency is “inactive”.

Question: For `CCCCC(CC)COP(=O)(O)O` (stereo not given), which Potency is on record?
Answer: The Potency was “inactive”.

Question: For `Nc1ccc(N=Nc2ccccc2)c(N)c1`, which Potency is on record?
Answer: The Potency was “inactive”.

Question: For `C=CC(=O)OCC1CC2CC1C1CCC(COC(=O)C=C)C21` (stereo not given), which Potency is on record?
Answer: Its Potency is “inactive”.

Question: Which Potency does the source give for `COc1ccc(OC(=O)N(CC(=O)O)Cc2ccc(OCCc3nc(-c4ccccc4)oc3C)cc2)cc1` here?
Answer: Its Potency is “inactive”.

Question: For `CCOC(=O)[C@H](CCc1ccccc1)N[C@@H](C)C(=O)N(CC(=O)O)C1Cc2ccccc2C1`, which Potency is on record?
Answer: Its Potency is 19 µM (active).

Question: With `Cc1cc(O)c(C)c(C)c1O` as the compound, how does the Potency read?
Answer: Its Potency is “inactive”.

Question: Which Potency does the source give for `CCCC(=O)C(=O)O` here?
Answer: Its Potency is “inactive”.

Question: Which Potency does the source give for `CC(C)(C)C(=O)C(=O)O` here?
Answer: The Potency was “inactive”.

Question: With `O=C1c2ccccc2C(=O)C1(O)O` as the compound, how does the Potency read?
Answer: Its Potency is “inactive”.

Question: With `C[C@H]1C[C@H](O)c2ccsc2S1(=O)=O` as the compound, how does the Potency read?
Answer: Its Potency is “inactive”.

Question: With `COc1cc(Nc2c(C#N)cnc3cc(OCCCN4CCN(C)CC4)c(OC)cc23)c(Cl)cc1Cl` as the compound, how does the Potency read?
Answer: The Potency was “inactive”.

Question: With `CO[C@]1(NC(=O)CSC(F)F)C(=O)N2C(C(=O)O)=C(CSc3nnnn3CCO)CO[C@H]21` as the compound, how does the Potency read?
Answer: Its Potency is “inactive”.

Question: Which Potency does the source give for `C/C=C/C=C/C=O` here?
Answer: The Potency was “inactive”.

Question: With `O=C(OCC(O)CO)c1ccccc1Nc1ccnc2cc(Cl)ccc12` (stereo not given) as the compound, how does the Potency read?
Answer: The Potency was “inactive”.

Question: Which Potency does the source give for `CO/N=C(/C(=O)N[C@@H]1C(=O)N2C(C(=O)O)=C(COC(N)=O)CS[C@H]12)c1ccco1` here?
Answer: Its Potency is “inactive”.

Question: Which Potency does the source give for `CCCCCCCCCCCCCCN(CCO)CCO` here?
Answer: The Potency was 54.9 µM (active).

Question: With `C=C(C)C(=O)OCCOCCOC(=O)C(=C)C` as the compound, how does the Potency read?
Answer: The Potency was “inactive”.

Question: Which Potency does the source give for `CCC1NC(=O)c2cc(S(N)(=O)=O)c(Cl)cc2N1` (stereo not given) here?
Answer: The Potency was “inactive”.

Question: Which Potency does the source give for `Nc1nnc(-c2ccc([N+](=O)[O-])o2)o1` here?
Answer: Its Potency is “inactive”.

Question: Which Potency does the source give for `O=C=Nc1cccc(C(F)(F)F)c1` here?
Answer: Its Potency is “inactive”.

Question: With `CNC(=O)c1cnn(-c2nc(N)c3ncn([C@@H]4O[C@H](CO)[C@@H](O)[C@H]4O)c3n2)c1` as the compound, how does the Potency read?
Answer: The Potency was “inactive”.

Question: With `Cc1ccccc1N=C(N)Nc1ccccc1C` as the compound, how does the Potency read?
Answer: The Potency was “inactive”.

Question: With `CN1C(C(=O)Nc2ccccn2)=C(O)c2sccc2S1(=O)=O` as the compound, how does the Potency read?
Answer: Its Potency is “inactive”.
